The campaign covered roughly 2,100 compounds. About 590 (28%) were called active. Roughly 42% stayed inconclusive and do not appear here. This is one part of the list. Values without a mark were called inactive. Calls come from the whole dose curve; as a rule, active = well fitted inhibition curve with a large enough effect; inconclusive = small, poorly fitted or top-dose-only effect; inactive = flat fitted curve, though single readings scatter.
Potency is the fitted concentration of half-maximal effect.

Chain of DNA dC->dU-editing enzyme APOBEC-3F (Homo sapiens) (Q8IUX4 whole entry, looked up): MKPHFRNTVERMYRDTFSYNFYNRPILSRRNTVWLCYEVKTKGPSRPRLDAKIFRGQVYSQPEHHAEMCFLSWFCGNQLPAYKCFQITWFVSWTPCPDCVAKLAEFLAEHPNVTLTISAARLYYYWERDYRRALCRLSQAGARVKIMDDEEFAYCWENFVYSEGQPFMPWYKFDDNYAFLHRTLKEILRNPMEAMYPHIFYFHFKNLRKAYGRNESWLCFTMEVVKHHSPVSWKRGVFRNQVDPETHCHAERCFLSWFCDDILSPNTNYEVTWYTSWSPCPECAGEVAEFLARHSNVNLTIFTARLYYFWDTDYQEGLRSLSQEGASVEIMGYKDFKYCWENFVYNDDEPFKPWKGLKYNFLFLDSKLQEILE

The target of the experiment is DNA dC->dU-editing enzyme APOBEC-3F (Homo sapiens) (UniProt Q8IUX4). Briefly: qHTS for inhibitors of Vif-A3F interactions: Cherry picks.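 For max response: % of control where 0% means no effect; active compounds raise eYFP fluorescence by blocking Vif-driven A3F loss.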 Note: nearly all actives have a fitted effect of over 70% in size. Conditions: HeLa A3F-eYFP + Vif (tagged APOBEC3F with the HIV-1 protein that degrades it), eYFP fluorescence, 24 h. The method in brief:
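Read-out: yellow fluorescence (ex 488 nm, em 500-530 nm) by laser-scanning cytometer after 24 h compound exposure, several concentrations, at 37 deg C. Cells: HeLa line stably co-expressing Vif and C-terminally eYFP-tagged A3F; MG132 served as positive control.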
In general terms: qHTS replaces the single test concentration by a dilution series.
For `N#C/C(=C\c1ccc(C(=O)O)cc1)c1nc2sc3c(c2c(=O)[nH]1)CCCC3`, the max response is 1.2%.

Take `Nc1ccccc1/C=C/c1ccnc2ccccc12`: the Potency was 23.1 µM (active).

In the case of `CN(C)CCNc1ccc2ncn3c4ccc(O)cc4c(=O)c1c23`, the Potency was 20.6 µM (active).

As for `Cc1ccc2nc(/C(C#N)=C/c3ccc(-c4cccc([N+](=O)[O-])c4)o3)[nH]c2c1`, the max response is -29.2%.

Take `COCCN1C(=O)/C(=C/c2ccc(N3CCCC3)cc2)SC1=S`: the Potency was 4.61 µM (active).

Turning to `Cc1ccc(NC(=O)CSc2n[nH]c(-c3ccccn3)n2)cc1`, the max response was -3.6%.

Take `CC(=O)Nc1ccc(Nc2c3c4c(cccc4n(C)c2=O)C(=O)c2ccccc2-3)cc1`: the max response is -27.5%.

Regarding `NNC(=O)c1cc2sccc2s1`, the max response is -9.98%.

Consider `O=[N+]([O-])c1cc(-c2nc(-c3ccccc3)no2)ccc1NCc1ccco1`, for which the Potency is 8.2 µM (active).

Turning to `CN(C)c1ccc(/C=C/c2ccnc3ccccc23)cc1N`, the max response was -19.7%.

As for `CCOC(=O)c1ccc(/C=C2/C=C(c3ccccc3)N(c3ccc(Cl)c(C(=O)O)c3)C2=O)cc1`, the Potency was 20.6 µM (active).

Take `Cn1c(N)c(-c2ccccc2)c2ccc([N+](=O)[O-])cc2c1=O`: the Potency was 4.98 µM (active).

In the case of `N#CCSc1ccccc1NC(=O)CN1C(=O)C2CC=CCC2C1=O` (stereo not drawn), the Potency was 14 µM (active).

Take `Cc1ccc(O)c(Nc2c3ccccc3nc3ccccc23)c1`: the max response was -0.294%.

As for `Cc1cc(C)c2nccc(/C=C/c3ccc(N(C)C)cc3)c2c1`, the Potency is 10.3 µM (active).

As to `CCSC1=N/C(=C\C=C2/Oc3ccccc3N2CC)C(=O)S1`, the Potency is 20.6 µM (active).

As for `Cc1nonc1NC(=O)CSc1nc2c(C)cccc2cc1C#N`, the Potency was 18.4 µM (active).

For `C[C@]12CCC[C@H](O1)c1c(cc3c(c1O)C(=O)c1c(O)cc(O)cc1C3=O)O2`, the Potency is 14.6 µM (active).

With `CCN1/C(=C\C=C(C(C)=O)C(C)=O)Sc2ccccc21`, the Potency was 18.4 µM (active).

Take `CC(=O)Oc1ccc(N2C(=O)c3cccc4c([N+](=O)[O-])ccc(c34)C2=O)cc1`: the max response is -15.1%.

As for `COc1cc(/C=C2\C(=N)N3N=C(S(C)(=O)=O)SC3=NC2=O)ccc1OC(=O)c1ccco1`, the max response is 3.53%.

Regarding `O=C(N/N=C/c1c(O)n(-c2ccc(Cl)cn2)c(=O)c2ccccc12)c1ccncc1`, the max response was -9.07%.

For the molecule `CCc1cccc2cc3c(N)c(C(=O)Nc4ccc(S(=O)(=O)N5CCCC5)cc4)sc3nc12`, the Potency was 2.8 µM (active).

In the case of `CN(C)c1ccc(C=C2SC(=S)NC2=O)cc1`, the Potency is 17.7 µM (active).

In the case of `COc1ccccc1CCC(=O)Nc1ccc2c(c1)c(=O)n(C)n2Cc1ccc(F)cc1`, the max response was -22.3%.

Take `CCN(CC)c1ccc2cc(-c3nnc(-c4cccc(Cl)c4)o3)c(=O)oc2c1`: the Potency was 0.58 µM (active).

With `COc1ccccc1-c1noc(-c2ccc(NCc3ccco3)c([N+](=O)[O-])c2)n1`, the Potency is 14.6 µM (active).

For `COc1ccc2c(Cl)c(C(=O)N/N=C3\CCCC(=O)C3)sc2c1`, the Potency was 14 µM (active).

With `CCCN1C(=O)S/C(=C\c2ccc(N3CCOCC3)o2)C1=O`, the Potency was 2.8 µM (active).

For `CN1CCCc2cc(/C=C/c3ccnc4ccccc34)ccc21`, the Potency is 4.11 µM (active).

Turning to `O=C(Nc1cc(Cl)cc2c1-c1ccc(Cl)cc1C2O)C(Cl)Cl` (stereo not drawn), the max response is -15.3%.

`O=C(NC(=S)N1CCN(C2CCCCC2)CC1)c1ccccc1`: the max response was 3.13%.

Regarding `Cc1ccccc1NCC(=O)N=Nc1c(O)[nH]c2ccc([N+](=O)[O-])cc12`, the max response was -1.42%.

Take `CO/N=C/c1ccc(OC)c(Oc2nc(OC)cc(OC)n2)c1`: the max response is -21.4%.

Take `COc1cccc(/C(O)=C/c2nc3ccc(C(=O)NCCc4cccc(C)c4)cc3[nH]c2=O)c1`: the Potency was 11.6 µM (active).

Regarding `O=C1/C(=C\c2cc([N+](=O)[O-])ccc2O)SC(=S)N1Cc1ccc(Cl)cc1`, the Potency is 20.6 µM (active).

Take `CS(=O)(=O)Nc1ccc(C2=NN(S(C)(=O)=O)C(c3ccc4nccnc4c3)C2)cc1` (stereo not drawn): the max response was -7.65%.

As for `COC(=O)c1sc(-c2cccs2)cc1NC(=O)/C=C/C(=O)O`, the max response is -22.3%.

Regarding `Cc1ccc(C)c(NC(=O)Cn2cc(S(=O)(=O)Cc3cccc(Cl)c3)c3ccccc32)c1`, the Potency is 8.2 µM (active).

On to `CC(=O)/C(N=Nc1cc(C)ccc1O)=C(\C)O`, for which the Potency was 20.6 µM (active).

Turning to `Cc1sc(-c2cc3c([nH]c2=O)CC(c2ccccc2)CC3=O)nc1-c1ccc(Cl)cc1` (stereo not drawn), the Potency is 1.84 µM (active).

With `COCCCNC(=S)N/N=C/c1cccc(OC)c1O`, the max response was -1.71%.

Consider `C=CCNC(=S)N/N=C(\C)c1ccc(OC)cc1`, for which the max response is -3.87%.

Take `COc1cc(C(=O)NCCOc2cc(C)cc(C)c2)c(Br)c(OC)c1OC`: the max response was -22.9%.

Take `C=CCN1C(=O)/C(=C2/Sc3ccc(OC)cc3N2C)SC1=Nc1cccc(O)c1`: the Potency is 20.6 µM (active).

With `COc1ccc(-c2ccc3c(c2)S(=O)(=O)c2cccc(C(=O)NCCOc4ccccc4)c2C3=O)cc1OC`, the Potency is 15.8 µM (active).

As to `Cc1ccc2oc(/N=C(\N)NC(=O)C(C)(C)C)nc2c1`, the max response is -3.74%.

On to `CCN(CC)c1ccc2cc(-c3nc(-c4ccc(Cl)cc4Cl)cs3)c(=O)oc2c1`, for which the max response is -3.92%.

Consider `Cc1ccc(-c2nc(-c3cc4cccc(OCc5cccc(F)c5)c4oc3=O)no2)cc1`, for which the Potency was 18.4 µM (active).

For `O=C1/C(=C/c2c[nH]c3ccccc23)CCC/C1=C\c1c[nH]c2ccccc12`, the Potency was 16.4 µM (active).

In the case of `CCCOc1ccccc1C1CC(=O)Nc2cc3c(cc21)OCO3` (stereo not drawn), the max response is -14.8%.

Regarding `CCOc1ccc(Cn2c3ccc(OC)cc3c3nc4ccccc4nc32)cc1`, the Potency was 8.2 µM (active).

Regarding `Cc1cc(NC(=O)/C(C#N)=C\c2ccc(-c3ccc(SC(F)F)cc3)o2)n(-c2ccccc2)n1`, the Potency was 9.2 µM (active).

Turning to `N#CC(C(=S)Nc1ccccc1)c1nc2ccccc2[nH]1` (stereo not drawn), the max response is -16.9%.

For the molecule `COc1cc(/C=C(\C#N)c2nc3ccccc3[nH]2)ccc1OCc1ccccc1F`, the Potency is 18.4 µM (active).

For the molecule `Cc1cc(NC(=O)/C(C#N)=C/c2ccc(-c3ccc(SC(F)F)cc3)o2)n(-c2ccccc2)n1`, the Potency is 3.66 µM (active).

For `CN1C(=O)/C(=C\c2ccc(N(C)C)cc2)OC1=S`, the Potency is 7.9 µM (active).

As for `O=C(N/N=C/c1ccc([N+](=O)[O-])o1)c1cc2c(ccc3ccccc32)o1`, the Potency was 9.2 µM (active).

With `O=C(O)c1ccc(-c2ccc(/C=N/Nc3ccc([N+](=O)[O-])cc3)o2)cc1`, the Potency was 15.8 µM (active).

As to `COc1cc(/C=C2\SC(=S)N(Nc3ncc(C(F)(F)F)cc3Cl)C2=O)ccc1O`, the Potency is 18.4 µM (active).

On to `O=C1CC(c2cc(Br)ccc2F)c2cc3c(cc2N1)CCC3` (stereo not drawn), for which the max response was -29.3%.

`Cn1nnc2c[n+](CC(=O)c3ccc(Cl)cc3)cc(Br)c21`: the Potency is 17.7 µM (active).

As to `O=C(NCC1CCCO1)c1nn2c(C(F)(F)F)cc(-c3cc(Br)cs3)nc2c1Br` (stereo not drawn), the Potency is 11.6 µM (active).

For the molecule `CC(=O)c1cccc(-c2ccnc3c2CC(C(=O)Nc2ccc(Cl)cc2)O3)c1` (stereo not drawn), the max response is -28.2%.

As to `COc1ccc2c(n1)Sc1nc3ccccc3nc1N2`, the Potency was 4.11 µM (active).

For `Cc1cc(-c2ccccc2)nc(N/N=C/c2ccccc2F)n1`, the max response was -4.11%.

As to `CCN1CCc2c(sc(-n3cccc3)c2C(C)NC(=O)Nc2ccc(C(=O)OC)cc2)C1` (stereo not drawn), the max response was 0.47%.

Take `COc1cc(OC)c(/C=C/c2ccc3ccccc3[n+]2C)c(OC)c1`: the Potency is 5.17 µM (active).

As to `CC(C)NC(=S)N/N=C1\CCCCc2ccccc21`, the max response is 2.14%.

For the molecule `CC[N+](C)(C(=O)O)/C(=C\c1ccccc1)c1ccnc2ccccc12` (stereo not drawn), the Potency was 20.6 µM (active).

Take `O=C(OCC12CC3CC(CC(C3)C1)C2)c1ccc(NCc2cc(O)ccc2O)cc1`: the max response was -19.8%.

On to `COc1ccc(S(=O)(=O)N2c3ccccc3OCC2CC(=O)O)cc1` (stereo not drawn), for which the max response was -27.6%.

As for `CCn1c2ccccc2c2cc(NC(=O)CNCc3ccccc3OC)ccc21`, the max response is -24.7%.

As for `COC(=O)C1=C(Nc2ccc(C)cc2)C=C(C)C(C(=O)OC)C1c1cccc(OC)c1` (stereo not drawn), the max response was -20.5%.

In the case of `O=C(N/N=C/c1ccc2c(c1)OCO2)c1ccc2c(c1)OCCO2`, the max response is -24.9%.

Turning to `Cc1cccc2cc3c(N)c(C(=O)N4CCc5ccccc54)sc3nc12`, the Potency was 6.51 µM (active).

For `CC(=O)Oc1cccc(N2C(=O)c3cccc4c([N+](=O)[O-])ccc(c34)C2=O)c1`, the Potency is 14 µM (active).

Consider `Fc1ccc(CNc2nc3ccc(Cl)cc3n3nnnc23)cc1`, for which the max response is -20.9%.

With `CCCCn1c(N)c(N(CC(C)C)C(=O)Cc2ccc(S(=O)(=O)N3CCOCC3)s2)c(=O)[nH]c1=O`, the Potency is 23.1 µM (active).

On to `O=C(Cc1nc2ccccc2[nH]c1=O)c1ccc(Cl)cc1`, for which the Potency is 18.4 µM (active).

As for `O=C(CN1c2ccccc2Sc2ccccc21)NNC(=O)Nc1cccc(Cl)c1`, the max response is -28.8%.

Regarding `Cc1cc(OCC(=O)Nc2nnc(C3CC3)s2)ccc1Cl`, the max response is 2.35%.

Consider `CCN(CC)CCCNc1ccc2ncn3c4ccc(O)cc4c(=O)c1c23`, for which the Potency was 8.2 µM (active).

`CN1/C(=C\C=C2/SC(=S)N(CC(=O)O)C2=O)C(C)(C)c2ccccc21`: the max response is -6.86%.

Regarding `Cc1ccc(NC(=S)N=Nc2c(O)n(C)c3ccc(S(=O)(=O)N4CCOCC4)cc23)cc1`, the max response was 3.82%.

Take `CCCN1C(=O)S/C(=C/c2ccc(N3CCOCC3)o2)C1=O`: the Potency is 2.8 µM (active).

Consider `Cc1sc2ncn(CC(=O)NCc3ccccc3)c(=O)c2c1C`, for which the max response was -23.3%.

Consider `COc1ccc(C(=O)NC2CCCc3ccccc32)cc1[N+](=O)[O-]` (stereo not drawn), for which the max response was -23.5%.

As to `O=C(Nc1ccc(Cl)cn1)c1cccc(S(=O)(=O)N2CCCCCC2)c1`, the max response is -1%.

As to `CN(C)c1ccc(/C=C/c2ccnc3c(Cl)ccc(Cl)c23)cc1`, the Potency is 6.51 µM (active).

For `CCOC(=O)C1CCCN(C(=O)c2ccc3nc(-c4cccc(OC)c4)oc3c2)C1` (stereo not drawn), the max response is -18.5%.

On to `CN(C)c1ccc(/C=C/c2ccnc3ccccc23)cc1O`, for which the Potency is 11.6 µM (active).

Turning to `CN1/C(=C/C=C(/C#N)C(N)=O)C(C)(C)c2ccccc21`, the Potency was 6.27 µM (active).

Source of the values: PubChem BioAssay AID651814 (National Center for Advancing Translational Sciences (NCATS), 2012).
